Our source for the AC50 and outcome values is PubChem BioAssay (EPA / NIEHS).

Calls of active or inactive are those of the source. How the source made its calls: active means hit-call score of the fitted dose curve at least 0.9, where 1 is the maximum; inactive means score below 0.9.

Read-out in assay [1]: Interleukin-8 (IL8), CXCL8 (gene 3576)
As to the kind of experiment: BSK_hDFCGF_IL8: BioMAP Diversity Plus: hDFCGF Assay for Interleukin-8 (IL8) Biomarker Activity (AID 2283058). As to conditions: primary human foreskin fibroblasts; actives raise or lower the signal. The essentials:
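Primary human foreskin fibroblasts (hDFCGF system) dosed with chemical; IL-8 measured by ELISA 24 hours later. Bidirectional curve fitting relative to DMSO baseline; cytotoxicity tracked in parallel cultures by SRB total protein staining.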

Assay [2] can be described thus: BSK_hDFCGF_Proliferation: Cell Proliferation Assessment in the BioMAP Diversity Plus: hDFCGF Assay (AID 2283059).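 Further: curves fitted for both rise and fall of signal versus DMSO baseline.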 As to conditions: primary human foreskin fibroblasts. In short, it runs like this: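 Sub-confluent human foreskin fibroblast cultures receive test chemical […]. Relative cell number is quantified by sulforhodamine B staining (0.1%, after 10% TCA fixation) at 560 nm, with bidirectional fitting referenced to DMSO.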

Read-out in assay [3]: Macrophage colony-stimulating factor (MCSF), CSF1 (gene 1435)
As to the kind of experiment: BSK_hDFCGF_MCSF: BioMAP Diversity Plus: hDFCGF Assay for Macrophage colony-stimulating factor (MCSF) Biomarker Activity (AID 2283060). As to conditions: primary human foreskin fibroblasts; actives raise or lower the signal. In short, it runs like this:
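Human foreskin fibroblast primary cultures; M-CSF measured by ELISA 24 hours after chemical dosing. Bidirectional fitting relative to DMSO, with overt cytotoxicity tracked by parallel SRB total-protein staining (0.1% SRB, 10% TCA fixation, 560 nm).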

A short description of assay [4]: BSK_hDFCGF_SRB: Viability Assessment in the BioMAP Diversity Plus: hDFCGF Assay (AID 2283061).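 Further: cells exposed to compound for 24 h before the read.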 As to conditions: primary human foreskin fibroblasts. The essentials: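 Human foreskin fibroblasts in 96-well plates were treated 24 h. Total protein was measured by 0.1% SRB staining after 10% TCA fixation, read at 560 nm. Data were fitted bidirectionally against DMSO.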

Read-out in assay [5]: TIMP metallopeptidase inhibitor 1 (TIMP1), TIMP1 (gene 7076)
As to the kind of experiment: BSK_hDFCGF_TIMP1: BioMAP Diversity Plus: hDFCGF Assay for TIMP metallopeptidase inhibitor 1 (TIMP1) Biomarker Activity (AID 2283062). The settings on record: primary human foreskin fibroblasts; actives raise or lower the signal. In short, it runs like this: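 Human foreskin fibroblast primary cultures dosed for 24 h; secreted/surface TIMP-1 quantified by ELISA. Bidirectional curve fitting against DMSO baseline; cytotoxicity tracked in parallel cultures by SRB total-protein staining.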

Read-out in assay [6]: Monokine induced gamma interferon (MIG), CXCL9 (gene 4283)
The assay can be described thus: BSK_hDFCGF_MIG: BioMAP Diversity Plus: hDFCGF Assay for Monokine induced gamma interferon (MIG) Biomarker Activity (AID 2283063). The settings on record: primary human foreskin fibroblasts; actives raise or lower the signal. In short, it runs like this: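 MIG/CXCL9 measured by ELISA 24 h after dosing primary human skin fibroblasts. Activity fitted in both directions against DMSO controls. Cytotoxicity was checked in parallel cultures by SRB staining read at 560 nm.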

Read-out in assay [7]: Matrix Metallopeptidase 1 (MMP1), MMP1 (gene 4312)
The assay can be described thus: BSK_hDFCGF_MMP1: BioMAP Diversity Plus: hDFCGF Assay for Matrix Metallopeptidase 1 (MMP1) Biomarker Activity (AID 2283064). The settings on record: primary human foreskin fibroblasts; actives raise or lower the signal. In short, it runs like this: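 Primary human foreskin fibroblasts in the hDFCGF system were dosed with test chemical, and MMP1 was measured by ELISA 24 h later. Values come from bidirectional curve fitting against the DMSO baseline.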

Read-out in assay [8]: Vascular cell adhesion molecule 1 (VCAM1), VCAM1 (gene 7412)
As to the kind of experiment: BSK_hDFCGF_VCAM1: BioMAP Diversity Plus: hDFCGF Assay for Vascular cell adhesion molecule 1 (VCAM1) Biomarker Activity (AID 2283065).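 On AC50: VCAM-1 protein level quantified by ELISA after 24 h chemical exposure.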 As to conditions: primary human foreskin fibroblasts; actives raise or lower the signal. In short, it runs like this:
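Human foreskin fibroblast primary cells dosed with chemical, VCAM-1 measured by ELISA at 24 h. Bidirectional curve fitting relative to DMSO as negative control/baseline.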

Read-out in assay [9]: Plasminogen activator inhibitor-1 (PAI1), SERPINE1 (gene 5054)
As to the kind of experiment: BSK_hDFCGF_PAI1: BioMAP Diversity Plus: hDFCGF Assay for Plasminogen activator inhibitor-1 (PAI1) Biomarker Activity (AID 2283066). The settings on record: primary human foreskin fibroblasts; actives raise or lower the signal. The essentials: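 Human foreskin fibroblasts in the hDFCGF system were dosed with compound for 24 h; PAI-1 was quantified by ELISA. Bidirectional curve fitting used DMSO as negative control and baseline.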

Read-out in assay [10]: Interferon-gamma inducible Protein 10 (IP10), CXCL10 (gene 3627)
The assay can be described thus: BSK_KF3CT_IP10: BioMAP Diversity Plus: KF3CT Assay for Interferon-gamma inducible Protein 10 (IP10) Biomarker Activity (AID 2283068). The settings on record: primary human keratinocytes with fibroblasts; actives raise or lower the signal. The essentials: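 ELISA read-out of IP-10 after 24 h chemical dosing of human skin primary co-culture (keratinocytes, foreskin fibroblasts). Gain or loss of signal relative to DMSO, bidirectional curve fit.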

Assay [11] in a line: BSK_KF3CT_SRB: Viability Assessment in the BioMAP Diversity Plus: KF3CT Assay (AID 2283069).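 Further: total protein by sulforhodamine B staining as a cytotoxicity measure; read 24 h after compound addition.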 The settings on record: primary human keratinocytes with fibroblasts. The essentials: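 Human primary keratinocyte plus foreskin fibroblast co-culture exposed to chemicals for 24 h. Total protein measured by 0.1% sulforhodamine B staining after 10% TCA fixation, read at 560 nm; bidirectional fitting versus DMSO baseline.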

Read-out in assay [12]: Interleukin-1 alpha (IL1a), IL1A (gene 3552)
As to the kind of experiment: BSK_KF3CT_IL1a: BioMAP Diversity Plus: KF3CT Assay for Interleukin-1 alpha (IL1a) Biomarker Activity (AID 2283070). The settings on record: primary human keratinocytes with fibroblasts; actives raise or lower the signal. The essentials:
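Human keratinocyte plus foreskin fibroblast primary co-culture, sampled 24 h after chemical dosing. IL-1a measured by ELISA; responses fitted bidirectionally against DMSO baseline (negative control), so gain or loss of signal both count.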

Read-out in assay [13]: Matrix Metallopeptidase 9 (MMP9), MMP9 (gene 4318)
As to the kind of experiment: BSK_KF3CT_MMP9: BioMAP Diversity Plus: KF3CT Assay for Matrix Metallopeptidase 9 (MMP9) Biomarker Activity (AID 2283074).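 On AC50: MMP9 protein level quantified by ELISA in the co-culture.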 The settings on record: primary human keratinocytes with fibroblasts; actives raise or lower the signal. In short, it runs like this: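 Keratinocyte plus foreskin fibroblast human primary skin co-culture was dosed with chemical and MMP-9 was quantified by ELISA 24 h later. Bidirectional curve fitting used DMSO as negative control and activity baseline.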

Read-out in assay [14]: urokinase plasminogen activator (uPA), PLAU (gene 5328)
The assay can be described thus: BSK_KF3CT_uPA: BioMAP Diversity Plus: KF3CT Assay for urokinase plasminogen activator (uPA) Biomarker Activity (AID 2283075). As to conditions: primary human keratinocytes with fibroblasts; actives raise or lower the signal. In short, it runs like this:
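Human keratinocyte plus foreskin fibroblast primary co-culture exposed to chemical for 24 h. uPA levels were quantified by ELISA, and activity was fitted bidirectionally against a DMSO negative-control baseline.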

Read-out in a further assay: CD40, CD40 (gene 958)
As to the kind of experiment: BSK_LPS_CD40: BioMAP Diversity Plus: LPS Assay for CD40 Biomarker Activity (AID 2283076). The settings on record: primary human HUVEC with PBMC; actives raise or lower the signal. In short, it runs like this: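 HUVEC plus PBMC co-culture stimulated with LPS; CD40 quantified by ELISA 24 h after compound dosing. Fitting was bidirectional relative to DMSO. SRB staining of parallel cultures flagged overt cytotoxicity.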

Read-out in assay [15]: E-selectin (Homo sapiens) (UniProt P16581)
The assay can be described thus: BSK_LPS_Eselectin: BioMAP Diversity Plus: LPS Assay for Eselectin Biomarker Activity (AID 2283077). The settings on record: primary human HUVEC with PBMC; actives raise or lower the signal. In short, it runs like this: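 Human umbilical vein endothelial cells co-cultured with PBMC under LPS stimulation; cell-surface E-selectin measured by ELISA 24 h after dosing. Change in either direction versus DMSO, with SRB total-protein staining in parallel cultures for cytotoxicity.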

The nature of assay [16]: BSK_LPS_SRB: Viability Assessment in the BioMAP Diversity Plus: LPS Assay (AID 2283079).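 Further: total protein by sulforhodamine B absorbance as a cytotoxicity measure; measured one day after compound addition.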 The settings on record: primary human HUVEC with PBMC. In short, it runs like this: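 Co-culture of human umbilical vein endothelial cells and PBMC, read 24 h after dosing. Total protein by 0.1% SRB staining after 10% TCA fixation, absorbance at 560 nm; bidirectional fit against DMSO.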

Read-out in assay [17]: Macrophage colony-stimulating factor (MCSF), CSF1 (gene 1435)
The assay can be described thus: BSK_LPS_MCSF: BioMAP Diversity Plus: LPS Assay for Macrophage colony-stimulating factor (MCSF) Biomarker Activity (AID 2283083). As to conditions: primary human HUVEC with PBMC; actives raise or lower the signal. The essentials: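 HUVEC–PBMC co-culture, M-CSF measured by ELISA 24 h after chemical dosing. Fitted in both directions relative to DMSO as negative control; overt cytotoxicity assessed by SRB total-protein staining in parallel cultures.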

Read-out in assay [18]: Tissue Factor, F3 (gene 2152)
The assay can be described thus: BSK_LPS_TissueFactor: BioMAP Diversity Plus: LPS Assay for Tissue Factor Biomarker Activity (AID 2283084). The settings on record: primary human HUVEC with PBMC; actives raise or lower the signal. The essentials:
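Human umbilical vein endothelial cells co-cultured with PBMC were dosed with compound. Cell-surface CD142 was measured by ELISA 24 h later. Activity was fitted bidirectionally against DMSO, with SRB total-protein staining in parallel cultures for cytotoxicity.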

Read-out in assay [19]: Tumor necrosis factor (Homo sapiens) (UniProt P01375)
As to the kind of experiment: BSK_LPS_TNFa: BioMAP Diversity Plus: LPS Assay for Tumour Necrosis Factor alpha (TNFa) Biomarker Activity (AID 2283085).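 On AC50: TNFa protein level quantified by ELISA in the co-culture.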 As to conditions: primary human HUVEC with PBMC; actives raise or lower the signal. In short, it runs like this:
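Human umbilical vein endothelial cells co-cultured with PBMC were exposed to test chemical and TNFa measured by ELISA 24 h after dosing. Bidirectional curve fitting was done relative to DMSO as negative control and baseline.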

Sequence of Tumor necrosis factor (Homo sapiens) (P01375 whole entry, looked up): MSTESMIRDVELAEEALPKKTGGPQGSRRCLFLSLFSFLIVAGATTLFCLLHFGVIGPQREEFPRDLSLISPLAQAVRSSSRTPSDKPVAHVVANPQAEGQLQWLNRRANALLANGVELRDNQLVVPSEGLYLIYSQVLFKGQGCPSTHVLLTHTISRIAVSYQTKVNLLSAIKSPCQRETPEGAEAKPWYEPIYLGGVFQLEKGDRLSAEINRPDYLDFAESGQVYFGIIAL
Sequence of E-selectin (Homo sapiens) (P16581 whole entry, looked up): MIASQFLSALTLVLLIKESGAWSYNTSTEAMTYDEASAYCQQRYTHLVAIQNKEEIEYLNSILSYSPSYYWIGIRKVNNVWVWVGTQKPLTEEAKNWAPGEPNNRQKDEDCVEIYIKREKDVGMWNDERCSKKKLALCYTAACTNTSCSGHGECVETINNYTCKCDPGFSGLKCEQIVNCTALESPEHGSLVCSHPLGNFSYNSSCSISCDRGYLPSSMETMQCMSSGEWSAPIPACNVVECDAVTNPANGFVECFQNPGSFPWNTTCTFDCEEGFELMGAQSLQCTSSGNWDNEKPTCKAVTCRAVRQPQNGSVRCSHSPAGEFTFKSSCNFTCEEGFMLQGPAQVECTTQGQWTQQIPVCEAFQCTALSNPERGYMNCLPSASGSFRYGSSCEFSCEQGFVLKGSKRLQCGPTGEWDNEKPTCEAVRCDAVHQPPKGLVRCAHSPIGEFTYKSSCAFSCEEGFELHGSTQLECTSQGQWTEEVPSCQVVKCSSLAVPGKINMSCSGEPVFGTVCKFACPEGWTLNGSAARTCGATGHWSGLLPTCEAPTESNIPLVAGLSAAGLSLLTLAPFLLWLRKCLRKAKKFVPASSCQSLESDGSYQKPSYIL

As a reminder, the AC50 is the midpoint of the concentration-response curve, whichever way the signal moves. As to `CC(C)CCCCCCCOP(=O)(Oc1ccccc1)Oc1ccccc1`, the AC50 in assay [1] was 25.7 µM (active); in [2] it was 3.16 µM (active); in [3] it was 8.47 µM (active); in assay [4], 8.83 µM (active); in assay [5] it was 12.8 µM (active); in [6], 11 µM (active). The AC50 in assay [7] was 20 µM (active); in assay [8], 5.85 µM (active); in assay [9], 8.46 µM (active); in assay [10], 30.3 µM (active); in assay [11] it was 25.7 µM (active); in assay [12] it was 11.3 µM (active). For the same compound, the concentration at half-maximal activity (AC50) in [13] is 11.2 µM (active); in assay [14], 20 µM (active); in the assay with CD40, CD40 (gene 958) it was 11.3 µM (active); in [15], 23 µM (active); in assay [16] it was 23.7 µM (active); in assay [17], 15.3 µM (active). In addition, the values for the AC50 in assay [18] and in assay [19] were 31 µM (active) and 30.4 µM (active), respectively.
On to `O=P1(NCCCl)OCCCN1CCCl` (stereo not given), for which the result in assay [1], in [2], in assay [3], in assay [4], in assay [5] and in [6] was inactive. Besides, the outcome in assay [7], in [8], in assay [9], in [10], in assay [11] and in assay [12] was inactive. Moreover, the outcome in assay [13] is “inactive”; in assay [14], “inactive”; in the assay with CD40, CD40 (gene 958), “inactive”; in assay [15], “inactive”; in [16], “inactive”; in [17], “inactive”. Moreover, the outcome in [18] and in assay [19] was inactive.
Regarding `CC(C)CCCCCCCOC(=O)c1ccccc1C(=O)OCCCCCCCC(C)C`, the result in assay [1], in assay [2], in assay [3], in assay [4], in assay [5] and in assay [6] was inactive. In addition, the result in assay [7], in [8], in [9], in [10], in assay [11] and in assay [12] was inactive. For the same compound, the outcome is “inactive” in assay [13]; “inactive” in [14]; “inactive” with CD40, CD40 (gene 958); “inactive” in assay [15]; “inactive” in assay [16]; “inactive” in assay [17]. For the same compound, the result in assay [18] and in [19] was inactive.
